For 14 compounds, growth results are on record in PubChem BioAssay (NCI).

This is part of a sample that, as a whole, favours compounds with a hit. Of some 83,000 tested, about 20% had one in any assay.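 Assay: single dose, 48 h. Readout: percent growth (0 = no net growth; negative = cell death). Active: <10.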 A number with no mark means an inactive call. Calls of active or inactive are those of the source.

Test systems include SR leukemia; RPMI-8226 leukemia; OVCAR-8 ovarian; OVCAR-5 ovarian; OVCAR-4 ovarian; SK-OV-3 ovarian; IGROV1 ovarian; OVCAR-3 ovarian; NCI/ADR-RES ovarian; HS 578T breast.
Holding throughout (assay): NCI-60 one-dose screen, 48 h (100 = growth as untreated, 0 = no growth, -100 = all killed)
Holding throughout (conditions): 10 µM unless noted

On to `COc1cc(C2CC(C3C(=O)N(C)C(=O)N(C)C3=O)=NN2C=O)cc(OC)c1OC` (configuration not stated), for which the growth in the test on SR leukemia is 105%; in the test with RPMI-8226 leukemia, 99.7%; with OVCAR-8 ovarian, 93.9%; with OVCAR-5 ovarian it was 107%; in the test with OVCAR-4 ovarian, 107%; in the test on SK-OV-3 ovarian, 76.4%. Moreover, the growth was 110% in the test on IGROV1 ovarian, 107% with OVCAR-3 ovarian and 99.8% in the test on NCI/ADR-RES ovarian.

Turning to `c1ccc2nc(N/N=C3\CCCCC3C3CCCCC3)ccc2c1` (configuration not stated), the growth in the test on SR leukemia is -17.5% (active); with RPMI-8226 leukemia, -18.8% (active); in the test with OVCAR-8 ovarian, 83.6%; with OVCAR-5 ovarian, 58%; in the test on OVCAR-4 ovarian it was 51.1%; with SK-OV-3 ovarian, 88.6%. Moreover, the values for the growth in the test with IGROV1 ovarian, in the test on OVCAR-3 ovarian and with NCI/ADR-RES ovarian were 44.4%, 33.2% and 57.2%, respectively.

Consider `CCCCCCCC[Si](OCC)(OCC)OCC`, for which the growth in the test with SR leukemia is 79.4%; in the test with RPMI-8226 leukemia, 99.2%; with OVCAR-8 ovarian, 98.9%; with OVCAR-5 ovarian it was 104%; in the test on OVCAR-4 ovarian, 103%; in the test with SK-OV-3 ovarian, 105%. In addition, the growth in the test on IGROV1 ovarian was 94.6%; in the test with OVCAR-3 ovarian, 106%; with HS 578T breast, 109%; in the test on NCI/ADR-RES ovarian it was 108%.

For the compound `CC(=O)N1N=C(c2ccc(Cl)cc2)CC1c1c(C)nn(-c2ccccc2)c1N(C)Cc1ccccc1` (configuration not stated), the growth in the test with SR leukemia is 72.4%; in the test with RPMI-8226 leukemia, 46.8%; with OVCAR-8 ovarian it was 80.9%; in the test with OVCAR-5 ovarian, 97.9%; in the test with OVCAR-4 ovarian, 80%; with SK-OV-3 ovarian it was 70.6%. Besides, the growth in the test with IGROV1 ovarian was 63.7%; in the test on OVCAR-3 ovarian, 81.9%; in the test on NCI/ADR-RES ovarian, 64.1%.

As for `CNc1nc(NC2CCCC2)nc(Sc2ccc(OC)cc2)n1`, the growth in the test with SR leukemia is -0.593% [100 µM] (active); with RPMI-8226 leukemia, -11.2% [100 µM] (active); in the test on OVCAR-8 ovarian, 20.2% [100 µM]; in the test with OVCAR-5 ovarian, 59.5% [100 µM]; in the test with OVCAR-4 ovarian, 36.9% [100 µM]; in the test with SK-OV-3 ovarian, 74.9% [100 µM]. The growth in the test with IGROV1 ovarian is 45.9% [100 µM]; in the test with OVCAR-3 ovarian it was -25.5% [100 µM] (active); with NCI/ADR-RES ovarian, 11.9% [100 µM].

For `O=C(/C=C/c1cccc(Nc2ccnc3cc(Cl)ccc23)c1)c1ccc(Cl)cc1`, the growth in the test on SR leukemia was -9.97% (active); in the test with RPMI-8226 leukemia, -9.58% (active); with OVCAR-8 ovarian, 45.1%; in the test on OVCAR-5 ovarian it was 60.4%; with OVCAR-4 ovarian it was 45.6%; in the test with SK-OV-3 ovarian, 76.7%. For the same compound, the results for the growth with IGROV1 ovarian, with OVCAR-3 ovarian and in the test with NCI/ADR-RES ovarian were 40.7%, 56.8% and 38.1%, respectively.

With `O=C(CSc1nnc(-c2cc(-c3ccccc3)nc3ccccc23)o1)c1ccc(Br)cc1`, the growth is 83.7% in the test with SR leukemia; 109% in the test on RPMI-8226 leukemia; 100% with OVCAR-8 ovarian; 104% with OVCAR-5 ovarian; 106% in the test with OVCAR-4 ovarian; 112% with SK-OV-3 ovarian. The growth in the test on IGROV1 ovarian is 102%; in the test on OVCAR-3 ovarian, 108%; with NCI/ADR-RES ovarian, 107%.

For the compound `COc1cc(/C=C/C(=O)c2c(C)n([O-])c3ccc(Cl)cc3[n+]2=O)cc(OC)c1OC`, the growth with SR leukemia was 11.8%; in the test with RPMI-8226 leukemia, 72.6%; with OVCAR-8 ovarian it was 50.8%; in the test with OVCAR-5 ovarian, 98.2%; in the test with OVCAR-4 ovarian it was 71%; in the test on SK-OV-3 ovarian, 104%. In addition, the growth in the test on IGROV1 ovarian is -62.2% (active); in the test with OVCAR-3 ovarian, 102%; with HS 578T breast it was 70.5%; in the test on NCI/ADR-RES ovarian, 73.5%.

Consider `COc1ccc(C(=O)/C=C/c2cccc(Nc3ccnc4cc(Cl)ccc34)c2)cc1`, for which the growth with SR leukemia was 0.362% (active); in the test on RPMI-8226 leukemia, 35.3%; with OVCAR-8 ovarian it was 10.2%; with OVCAR-5 ovarian, 39.3%; in the test with OVCAR-4 ovarian it was -46% (active); in the test on SK-OV-3 ovarian, 64%. The growth is 30.2% with IGROV1 ovarian, 23.9% with OVCAR-3 ovarian and 21.3% in the test on NCI/ADR-RES ovarian.

For the compound `Cc1sc2nc(NCCc3cccs3)[nH]c(=O)c2c1C`, the growth with SR leukemia is 72.1%; with RPMI-8226 leukemia it was 86.7%; with OVCAR-8 ovarian, 87.4%; in the test on OVCAR-5 ovarian, 97.8%; in the test with OVCAR-4 ovarian, 95.6%; in the test on SK-OV-3 ovarian, 79%. For the same compound, the growth was 101% in the test on IGROV1 ovarian, 106% in the test on OVCAR-3 ovarian and 85.2% with NCI/ADR-RES ovarian.

For `CN1C(=O)C(C2=NN(C=O)C(c3ccc(F)cc3)C2)C(=O)N(C)C1=O` (configuration not stated), the growth is 101% in the test with SR leukemia; 95.8% in the test on RPMI-8226 leukemia; 98.9% in the test with OVCAR-8 ovarian; 97.1% in the test on OVCAR-5 ovarian; 102% in the test with OVCAR-4 ovarian; 94.6% in the test with SK-OV-3 ovarian. The growth is 104% in the test on IGROV1 ovarian, 99.9% with OVCAR-3 ovarian and 99.2% with NCI/ADR-RES ovarian.

On to `COc1ccc2cc(C3=CC(=O)CCC3)ccc2c1`, for which the growth was 91.8% with SR leukemia; 92.6% in the test with RPMI-8226 leukemia; 105% with OVCAR-8 ovarian; 98.7% in the test on OVCAR-5 ovarian; 104% with OVCAR-4 ovarian; 120% in the test on SK-OV-3 ovarian. In addition, the growth was 106% in the test with OVCAR-3 ovarian, 116% in the test on HS 578T breast and 95.6% with NCI/ADR-RES ovarian.

`Cn1cc(NC(=O)Nc2cc(C(=O)O)n(C)c2)cc1C(=O)O`: the growth with SR leukemia is 86.8%; in the test with RPMI-8226 leukemia, 125%; with OVCAR-8 ovarian, 94.4%; in the test with OVCAR-5 ovarian, 107%; with OVCAR-4 ovarian it was 99.8%; with SK-OV-3 ovarian, 112%. For the same compound, the values for the growth in the test with OVCAR-3 ovarian, in the test with HS 578T breast and in the test on NCI/ADR-RES ovarian were 102%, 108% and 105%, respectively.

As for `Cc1ccc(S(=O)(=O)NCCN2c3nc4ccccc4cc3Sc3cc4ccccc4nc32)cc1`, the growth with SR leukemia is 73.7%; in the test on RPMI-8226 leukemia, 78.7%; in the test on OVCAR-8 ovarian, 34.1%; with OVCAR-5 ovarian, 85.6%; with OVCAR-4 ovarian, 22.9%; in the test with SK-OV-3 ovarian, 53.3%. The growth is 83.7% in the test on OVCAR-3 ovarian and 33.4% in the test with HS 578T breast.
